Bioassay records (PubChem BioAssay)
This is a sample that favours compounds with a hit; in the whole collection about 13% have one here.
USP30 block – inhibitors of human USP30 deubiquitinase | Ubiquitin carboxyl-terminal hydrolase 30 (Homo sapiens), Q70CQ3 | purified USP30, Ub-rhodamine cleavage fluorescence | inhibition, % at 25 µM | 5.3% of 47,000 active
USP17 block – inhibitors of human USP17 deubiquitinase; AID 1645855, 2021; purified USP17, Ub-rhodamine cleavage fluorescence, 3 h; Ubiquitin carboxyl-terminal hydrolase 17-like protein 5 (Homo sapiens), A8MUK1; inhibition, % at 50 µM; 6.5% of 47,000 active
USP28 block – inhibitors of human USP28 deubiquitinase; Ubiquitin carboxyl-terminal hydrolase 28 (Homo sapiens), Q96RU2; purified USP28, Ub-rhodamine cleavage fluorescence, 30 min; inhibition, % at 25 µM; 3% of 47,000 active; AID 1645857, 2021
USP10 inh – inhibitors of human USP10 deubiquitinase; Ubiquitin carboxyl-terminal hydrolase 10 (Homo sapiens), Q14694; purified USP10, Ub-rhodamine fluorescence, 60 min; inhibition, % at 20 µM; 1.1% of 47,000 active
Target sequence (Q14694 whole entry, looked up): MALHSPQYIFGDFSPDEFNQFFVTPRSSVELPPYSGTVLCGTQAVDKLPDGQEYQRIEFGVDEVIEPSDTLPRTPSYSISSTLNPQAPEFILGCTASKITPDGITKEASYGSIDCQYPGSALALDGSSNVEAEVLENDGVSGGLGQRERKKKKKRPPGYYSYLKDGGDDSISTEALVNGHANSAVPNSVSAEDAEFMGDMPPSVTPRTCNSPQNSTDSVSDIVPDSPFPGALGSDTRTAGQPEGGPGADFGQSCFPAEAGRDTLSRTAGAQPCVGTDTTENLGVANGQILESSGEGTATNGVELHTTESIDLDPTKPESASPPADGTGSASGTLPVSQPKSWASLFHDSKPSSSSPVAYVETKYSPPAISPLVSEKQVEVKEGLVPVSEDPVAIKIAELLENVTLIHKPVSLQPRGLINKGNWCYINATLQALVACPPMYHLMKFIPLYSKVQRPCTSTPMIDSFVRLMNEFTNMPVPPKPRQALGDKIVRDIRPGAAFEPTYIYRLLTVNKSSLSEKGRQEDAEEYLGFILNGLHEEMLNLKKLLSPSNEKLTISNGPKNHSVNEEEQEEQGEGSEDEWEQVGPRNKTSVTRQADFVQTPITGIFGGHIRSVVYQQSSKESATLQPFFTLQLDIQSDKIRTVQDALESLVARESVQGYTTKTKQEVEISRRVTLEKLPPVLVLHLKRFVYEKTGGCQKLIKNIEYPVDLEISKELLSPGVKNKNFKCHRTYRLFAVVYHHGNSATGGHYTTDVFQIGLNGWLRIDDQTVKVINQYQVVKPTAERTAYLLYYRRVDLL
USP8 inh – inhibitors of human USP8 deubiquitinase | AID 1645853, 2021 | Ubiquitin carboxyl-terminal hydrolase 8 (Homo sapiens), P40818 | purified USP8, Ub-rhodamine cleavage fluorescence, 30 min | 4.2% of 47,000 active | inhibition, % at 20 µM
Each line names hits and unclear results; the compound was inactive in the other large screens. Cut-off read from the data, not from the text of the source: active = inhibition above about 30%; inactive = the rest.

CCCOc1cccc(C(=O)Oc2ccc(-n3cnnn3)cc2)c1	none
CN(Cc1ccccc1)S(=O)(=O)c1ccc(S(=O)(=O)N2CCN(C(=O)c3cccnc3)CC2)cc1	USP30 block 74
CN1CCC2(CC1)Cc1ccccc1CN(C(=O)c1ccccc1)C2	none
CC(C)CC(=O)N1CCC2(CC1)[C@@H]1CN(CC(C)C)C[C@@H]1C(=O)N2C	none (no result: USP30 block, USP28 block)
O=C(NC(C(=O)OCc1ccccc1)c1ccccc1)c1ccccc1 (stereo unspecified)	USP30 block 32
CC1=NOC(CNC(=O)Nc2ccccc2F)C1 (stereo unspecified)	none (no result: USP17 block)
COc1cccc(-c2ccc(SCC(=O)Nc3ccc(F)c(F)c3)nn2)c1	USP8 inh 31.5
Cc1ccccc1S(=O)(=O)N1CCCCCC1c1sccc1C (stereo unspecified)	none
Cc1ccsc1C1CCCCCN1S(=O)(=O)c1ccccc1F (stereo unspecified)	USP8 inh 32.5
Cc1noc(-c2ccc(N3CCCC(C(=O)NCc4ccc(F)cc4)C3)nc2)n1 (stereo unspecified)	USP17 block 58
O=C(NCC1COc2ccccc2O1)c1ccc(=O)[nH]c1 (stereo unspecified)	none (no result: USP30 block, USP28 block)
Cc1cccc(C(C)C)c1NC(=O)Cn1c(COc2ccccc2)nc2ccccc21	none (no result: USP17 block)
Cc1c(C(=O)O)oc2c1/C(=N\O)CCC2	none
CC(C)c1ccc(C(C(=O)NC2CCCCC2)N(C(=O)c2cnccn2)c2cccc(F)c2)cc1 (stereo unspecified)	USP30 block 66, USP8 inh 30
Cc1ccc(CSc2nc(C)nc3c2c(=O)n(C)c(=O)n3C)cc1	none
Cc1cccc(Nc2nc(C)cc(=O)n2CC(=O)Nc2ccccc2)c1	USP30 block 30
Cc1cc(NS(=O)(=O)c2ccc(NC(=O)c3cccc4ccccc34)cc2)no1	none
CN1C[C@H]2CCN(C(=O)c3cnccn3)CC[C@H]2S1(=O)=O	none
Cc1cc(N2CCCCC2)nc2ccc(NC(=O)CCC(=O)NC(C)c3ccc4c(c3)OCCO4)cc12 (stereo unspecified)	USP17 block 36
Cc1cccc(NC(=O)Cn2c(C)cc(=O)n3nc(-c4cccs4)nc23)c1	USP17 block 47
O=C(NCCc1ccccc1F)c1cn2cc(Cl)ccc2n1	USP30 block 61.4
CCOc1cc(N2CCOCC2)c(OCC)cc1NC(=O)c1cc2c(s1)CCC2	USP17 block 36.0, USP8 inh 49.6
Cc1c(C)n2c(SCC(=O)Nc3cccc(Cl)c3)nnc2[nH]c1=O	none
COc1ccc(CC(=O)Nc2ccc(N3CCOCC3)cc2)cc1	none
CCc1nc(-c2csc(S(=O)(=O)NCc3ccccc3)c2)no1	none
CCCOc1ccc(C(=O)Nc2ccc(OCC)c3ncccc23)cc1	none
Cn1nccc1-c1ccc2c(C3CCCN3Cc3cccnc3)nnn2c1 (stereo unspecified)	none
Cc1cc(=O)n(CC(=O)Nc2ccccc2)c(Nc2ccc(F)cc2)n1	USP30 block 63, USP17 block 69, USP28 block 43
Cc1ccc2[nH]cc(S(=O)(=O)c3cc(Cl)cc(Cl)c3)c(=O)c2c1	USP17 block 48
Cc1cc(-c2cncnc2C2CCN(C(=O)c3ccc(N(C)C)cc3)CC2)on1	none
O=C(O)CC1(c2ccc(F)cc2)C2CC3CC(C2)CC1C3 (stereo unspecified)	USP30 block 40, USP17 block 32, USP8 inh 33
O=C(CO)N1CCC2(CC1)OC(=O)N(Cc1ccccc1)c1ccccc12	none
COc1cnc(CSc2ccccc2)cc1OCC(=O)Nc1ccccc1	none
O=C(NC1CCCC1)c1cn(Cc2ccccc2)nc1-c1cccnc1	USP30 block 38
Cc1ccccc1NC(=O)Cn1cncc(-c2nc(-c3ccccc3)cs2)c1=O	USP17 block 60.2
Cc1cc(NC(=O)c2cc(-c3ccco3)on2)n(-c2ccccc2)n1	none
O=S(=O)(NC1CC1)c1ccc(S(=O)(=O)N2CCCC3(CCCCC3)C2)cc1	USP30 block 41 (no result: USP17 block)
Cc1noc(C)c1CC(=O)Nc1nnc(-c2ccc(C(C)C)cc2)s1	USP8 inh 32
Cc1cc(=O)oc2cc(OCC(=O)Nc3cc(Cl)ccc3N3CCOCC3)ccc12	USP30 block 50, USP17 block 42
Cc1cc(=O)n(CC(=O)Nc2ccccc2)c(Nc2ccc(C)c(C)c2)n1	none
CCNC(=O)NC1CCN(c2nc3cccnc3n(Cc3ccccc3)c2=O)CC1	none
O=C(COc1nsnc1N1CCOCC1)Nc1ccc(F)c(F)c1	USP30 block 56.9
O=C(CNC(=O)c1cc2c(=O)n3ccccc3nc2s1)c1ccccc1	USP8 inh 44
COc1ccc(C2CC(=O)N(CC(=O)c3ccccc3)c3ccccc3S2(=O)=O)cc1OC (stereo unspecified)	none
Cc1ccc(-c2noc(Cc3nnc(-c4ccccc4)o3)n2)cc1	none
COc1cccc(CNC(=O)CCC(=O)Nc2ccc3nc(N4CCCCC4)cc(C)c3c2)c1	none
Cc1c(Cc2ccccc2)c(=O)oc2cc(OCc3nn[nH]n3)ccc12	USP30 block 38, USP17 block 36, USP28 block 44
CC/C=C\C/C=C\C/C=C\CCCCCCCC(=O)O	USP30 block 53, USP17 block 88, USP28 block 74, USP10 inh 54, USP8 inh 39
OC1(c2ccc(Cl)cc2)CCN(c2nccc(-c3ccccc3)n2)CC1	none
CN[C@H]1CC2(CCN(C(=O)CCCn3cccn3)CC2)OC[C@]1(C)O	USP28 block 79
COc1ccc(OCc2nn3c(-c4ccccc4Cl)nnc3s2)cc1	USP30 block 32.0
O=C(CSc1nnc2n(-c3ccccc3)c(=O)c3ccccc3n12)c1ccc(F)cc1	USP8 inh 36.4
O=C(NCc1ccc(F)cc1)C1CCN(c2cnc(N3CCCCC3)nc2)CC1	USP28 block 69
Cc1ccc(Cl)cc1NC(=O)c1ccc(N(C)C)cc1	none
C=C1C[C@@]23CCC4[C@@](C)(CCC[C@@]4(C)C(=O)O[C@@H]4O[C@H](CO)C(O)[C@H](O)C4O)C2CC[C@@]1(O[C@H]1O[C@H](CO)C(O)[C@H](O)[C@H]1O[C@@H]1O[C@H](CO)[C@@H](O)[C@H](O)[C@H]1O)C3 (stereo partly specified)	none
COCCCNC(=O)c1ccc(-c2ccc(N3CCCCC3)nc2)cc1	USP8 inh 37
CN1[C@@H](CCC(=O)N2CCC(O)CC2)CNC(=O)[C@@H]2[C@H]1CCN2Cc1cccc(OC(F)(F)F)c1	USP8 inh 35
O=C1COc2ccc(C(=O)COC(=O)C3(c4ccc(F)cc4)CCCC3)cc2N1	none
CC(C)(C)c1ccc(NC(=O)N2CCCN(Cc3ccc(F)cc3)CC2)cc1	none
Cc1cccc(C(=O)N(Cc2nc3nc(C)cc(=O)n3[nH]2)c2ccccc2)c1	none
CCn1cnc2c(-c3ccccc3)cn(CC(=O)NCc3ccc4c(c3)OCO4)c2c1=O	USP17 block 50.6
Cn1cc(-c2cnc(-c3cccnc3)nc2)cc1C(=O)NCCc1ccccc1	none
